In the antibiotic and cytotoxicity screens of Wong et al. (2023):
In all, about 39,000 compounds went through this assay and about 3,300 (8.5%) were called active. The full list was thinned out, with actives kept by preference.

System: HepG2
Assay: cytotoxicity call (relative viability < 0.9)
Settings: 10 µM

With `CC(=O)Oc1ccccc1C(=O)Nc1ccccc1` as the compound, how does the cytotoxicity call read?
Its cytotoxicity call is “inactive”.

`COc1ccc(NC(=O)Nc2ccc3c(c2)C(=O)N([C@@H](C)CO)C[C@@H](C)[C@@H](CN(C)Cc2ccc(Cl)c(Cl)c2)OCCCC[C@H](C)O3)cc1` was tested. Which cytotoxicity call did it give?
The cytotoxicity call was “inactive”.

For `COc1ccc(CN(C)C[C@@H]2OCCCC[C@H](C)Oc3ccc(NC(=O)Nc4cccc5ccccc45)cc3C(=O)N([C@@H](C)CO)C[C@H]2C)cc1`, which cytotoxicity call is on record?
Its cytotoxicity call is “active”.

How did the cytotoxicity call turn out when `Cc1ccc(S(=O)(=O)Nc2ccc3c(c2)C(=O)N([C@@H](C)CO)C[C@H](C)[C@@H](CN(C)S(=O)(=O)c2ccc(F)cc2)OCCCC[C@H](C)O3)cc1` was run?
Its cytotoxicity call is “inactive”.

Which cytotoxicity call does the source give for `O=C(O)C=Cc1ccc(O)c(O)c1` here?
Its cytotoxicity call is “inactive”.

Which cytotoxicity call does the source give for `C[C@@H]1CN([C@@H](C)CO)C(=O)Cc2cc(NC(=O)Nc3ccc(C(F)(F)F)cc3)ccc2O[C@@H]1CN(C)Cc1ccncc1` here?
Its cytotoxicity call is “active”.

`CC(=O)N(C)C[C@@H]1Oc2cc(C#CCN(C)C)ccc2S(=O)(=O)N([C@H](C)CO)C[C@H]1C` was tested. Which cytotoxicity call did it give?
Its cytotoxicity call is “inactive”.

`C[C@@H]1CN([C@H](C)CO)C(=O)c2cc(NC(=O)c3ccccc3)ccc2O[C@@H](C)CCCCO[C@@H]1CN(C)Cc1ccc2c(c1)OCO2` was tested. Which cytotoxicity call did it give?
The cytotoxicity call was “active”.

How did the cytotoxicity call turn out when `C[C@@H]1CN([C@H](C)CO)C(=O)c2cc(NS(=O)(=O)c3ccc(F)cc3)ccc2O[C@@H](C)CCCCO[C@H]1CN(C)Cc1ccc(Cl)c(Cl)c1` was run?
Its cytotoxicity call is “inactive”.

For `C[N+](C)(CCOc1ccccc1)Cc1ccccc1.O=C(O)c1cc2ccccc2c(Br)c1O`, which cytotoxicity call is on record?
The cytotoxicity call was “inactive”.

Which cytotoxicity call does the source give for `O=C/C=C/c1ccccc1Cl` here?
The cytotoxicity call was “inactive”.

Which cytotoxicity call does the source give for `COc1cccc2c1C(=O)c1c(O)c3c(c(O)c1C2=O)C[C@](O)(C(=O)CO)C[C@H]3O[C@H]1C[C@@H](N)[C@@H](O)[C@@H](C)O1` here?
The cytotoxicity call was “active”.

`COc1ccc(S(=O)(=O)Nc2ccc3c(c2)[C@@H]2C[C@H](CC(=O)NCC4CC4)O[C@H](CO)[C@@H]2O3)cc1` was tested. Which cytotoxicity call did it give?
The cytotoxicity call was “inactive”.

With `O=C(OC1Cc2c(O)cc(O)cc2OC1c1cc(O)c(O)c(O)c1)c1cc(O)c(O)c(O)c1` (stereo not given) as the compound, how does the cytotoxicity call read?
The cytotoxicity call was “inactive”.

Which cytotoxicity call does the source give for `C[C@H]1CCCCO[C@H](CN(C)C(=O)NC2CCCCC2)[C@@H](C)CN([C@@H](C)CO)C(=O)c2cc(NC(=O)CCC(F)(F)F)ccc2O1` here?
Its cytotoxicity call is “inactive”.

With `O=C(NC1CCN(CCCCC2(C(=O)NCC(F)(F)F)c3ccccc3-c3ccccc32)CC1)c1ccccc1-c1ccc(C(F)(F)F)cc1` as the compound, how does the cytotoxicity call read?
Its cytotoxicity call is “active”.

With `O=C1O[C@H](c2ccccc2)[C@H](c2ccccc2)N2[C@H]1[C@@H](C(=O)N1CCCCCCC1)[C@]1(C(=O)Nc3ccc(C#CCCO)cc31)[C@H]2c1ccc(O)cc1` as the compound, how does the cytotoxicity call read?
The cytotoxicity call was “inactive”.

How did the cytotoxicity call turn out when `COc1ccc(NC(=O)Nc2ccc3c(c2)C(=O)N([C@H](C)CO)C[C@H](C)[C@H](CN(C)S(=O)(=O)c2ccc(F)cc2)OCCCC[C@H](C)O3)cc1` was run?
The cytotoxicity call was “inactive”.

`COc1ccc(-c2cc(=O)c3ccccc3o2)cc1` was tested. Which cytotoxicity call did it give?
Its cytotoxicity call is “inactive”.

Which cytotoxicity call does the source give for `CCN(CC)c1ccc(N2CC=C[C@@]34O[C@@H]5/C=C\CCCOC(=O)[C@@H]5[C@H]3C(=O)N([C@@H](C)CO)[C@@H]4C2=O)cc1` here?
Its cytotoxicity call is “inactive”.

With `CC(C)NC(=O)Nc1ccc2c(c1)C(=O)N([C@H](C)CO)C[C@H](C)[C@@H](CN(C)Cc1ccc(C(F)(F)F)cc1)OCCCC[C@@H](C)O2` as the compound, how does the cytotoxicity call read?
Its cytotoxicity call is “inactive”.

`Cc1noc(C)c1NC(=O)N(C)C[C@H]1OCCCC[C@H](C)Oc2ccc(NC(=O)Nc3cccc4ccccc34)cc2C(=O)N([C@H](C)CO)C[C@@H]1C` was tested. Which cytotoxicity call did it give?
The cytotoxicity call was “inactive”.

Which cytotoxicity call does the source give for `COc1ccc(C(=O)Nc2ccc3c(c2)C(=O)N(C)[C@@H]2CC[C@@H](CC(=O)NCC4CC4)O[C@@H]2CO3)cc1` here?
Its cytotoxicity call is “inactive”.

How did the cytotoxicity call turn out when `COc1ccc(-c2cnc3c(c2)C(=O)N([C@@H](C)CO)C[C@@H](C)[C@H](CN(C)C(=O)C2CCOCC2)O3)cc1` was run?
Its cytotoxicity call is “inactive”.

How did the cytotoxicity call turn out when `C[C@@H]1CN([C@@H](C)CO)C(=O)c2cccc(NS(=O)(=O)c3ccc(F)cc3)c2O[C@@H]1CN(C)S(=O)(=O)c1ccc(F)cc1` was run?
The cytotoxicity call was “active”.

How did the cytotoxicity call turn out when `c1cn(-c2ccc(-n3ccnc3)nn2)cn1` was run?
The cytotoxicity call was “inactive”.

`C=CCC[C@@H](Cc1ccc(F)cc1)C(=O)OC[C@@H](Cc1ccccc1)NC(=O)[C@H](CC=C)CC(=O)N(CCO)Cc1ccccc1` was tested. Which cytotoxicity call did it give?
The cytotoxicity call was “inactive”.

With `C[C@@H]1CN([C@H](C)CO)C(=O)c2cc(NC(=O)Nc3ccc(F)cc3)ccc2O[C@@H]1CN(C)Cc1ccc(Cl)c(Cl)c1` as the compound, how does the cytotoxicity call read?
The cytotoxicity call was “inactive”.

`C[C@H](CO)N1C[C@H](C)[C@H](CN(C)C(=O)Nc2ccc(F)cc2)OCCCC[C@H](C)Oc2ccc(NC(=O)C3CCCC3)cc2C1=O` was tested. Which cytotoxicity call did it give?
Its cytotoxicity call is “inactive”.

For `COc1cccc(S(=O)(=O)N2C[C@@H](O)COC[C@@H]3O[C@H](CC(=O)N4CCN(C)CC4)CC[C@H]32)c1`, which cytotoxicity call is on record?
Its cytotoxicity call is “inactive”.

Which cytotoxicity call does the source give for `C[C@H](CO)N1C[C@H](C)[C@H](CN(C)C(=O)Nc2ccc(F)cc2)OCCCC[C@H](C)Oc2ccc(NS(=O)(=O)c3ccc(Cl)cc3)cc2C1=O` here?
Its cytotoxicity call is “active”.

Which cytotoxicity call does the source give for `CC(C)NC(=O)Nc1ccc2c(c1)C(=O)N([C@H](C)CO)C[C@@H](C)[C@H](CN(C)Cc1ccccc1)OCCCC[C@@H](C)O2` here?
The cytotoxicity call was “inactive”.

Which cytotoxicity call does the source give for `C[C@H]1CN([C@@H](C)CO)C(=O)Cc2cc(NC(=O)Nc3ccc(C(F)(F)F)cc3)ccc2O[C@@H]1CN(C)Cc1ccc(C(=O)O)cc1` here?
Its cytotoxicity call is “inactive”.

Which cytotoxicity call does the source give for `C[C@@H]1CCCCO[C@@H](CN(C)Cc2ccc(C(F)(F)F)cc2)[C@@H](C)CN([C@@H](C)CO)C(=O)c2cc(NC(=O)Nc3ccc(F)cc3)ccc2O1` here?
The cytotoxicity call was “inactive”.

With `O=C1c2c(O)cc(CO)cc2C(OC2OC(CO)C(O)C(O)C2O)c2cccc(OC3OC(CO)C(O)C(O)C3O)c21` (stereo not given) [CASANTHRANOL [cascaroside A shown] ] as the compound, how does the cytotoxicity call read?
The cytotoxicity call was “inactive”.

With `CO[C@H]1CN(C)C(=O)c2ccc(NC(=O)NC(C)C)cc2OC[C@H](C)N(Cc2ccc(-c3ccccn3)cc2)C[C@@H]1C` as the compound, how does the cytotoxicity call read?
Its cytotoxicity call is “inactive”.

How did the cytotoxicity call turn out when `C[C@H](CO)N1C[C@H](C)[C@H](CN(C)S(C)(=O)=O)Oc2ccc(NC(=O)CCC(F)(F)F)cc2CC1=O` was run?
The cytotoxicity call was “inactive”.

`C[C@@H]1CN([C@@H](C)CO)C(=O)c2cc(C#Cc3ccccc3)cnc2O[C@@H]1CN(C)S(=O)(=O)c1ccccc1F` was tested. Which cytotoxicity call did it give?
The cytotoxicity call was “active”.

`COc1cccc(NC(=O)N(C)C[C@@H]2Oc3cc(C#Cc4ccncc4)ccc3S(=O)(=O)N([C@@H](C)CO)C[C@@H]2C)c1` was tested. Which cytotoxicity call did it give?
The cytotoxicity call was “active”.

For `C[C@@H]1CN([C@H](C)CO)C(=O)Cc2cc(NS(=O)(=O)c3cccs3)ccc2O[C@H]1CN(C)CC1CC1`, which cytotoxicity call is on record?
Its cytotoxicity call is “inactive”.

For `CN(C)CCC=C1c2ccccc2COc2ccccc21.Cl`, which cytotoxicity call is on record?
Its cytotoxicity call is “active”.

For `COc1ccc(CN(C)C[C@H]2OCCCC[C@H](C)Oc3ccc(NS(=O)(=O)c4ccc(F)cc4)cc3C(=O)N([C@H](C)CO)C[C@H]2C)cc1`, which cytotoxicity call is on record?
The cytotoxicity call was “inactive”.

How did the cytotoxicity call turn out when `C[C@H](CO)N1C[C@H](C)[C@@H](CN(C)Cc2ccc(-c3ccccc3)cc2)Oc2ccc(NC(=O)Nc3ccc4c(c3)OCO4)cc2CC1=O` was run?
The cytotoxicity call was “inactive”.

`C[C@@H]1CN([C@H](C)CO)C(=O)c2cc(NC(=O)CCN3CCOCC3)ccc2O[C@@H]1CN(C)Cc1ccc2c(c1)OCO2` was tested. Which cytotoxicity call did it give?
The cytotoxicity call was “inactive”.

For `CC(C)NC(=O)N(C)C[C@H]1Oc2ccc(NC(=O)CCC(F)(F)F)cc2CC(=O)N([C@H](C)CO)C[C@@H]1C`, which cytotoxicity call is on record?
Its cytotoxicity call is “inactive”.
